For 40 compounds, Potency and activation results are on record in PubChem BioAssay (Tox21).

Inconclusive results are not listed. A call without a number means that no potency is given here. The source made the active and inactive calls. The call rests on the fitted dose curve; in most records, active means well fitted activation curve with a large enough effect in the signal ratio in the repeat runs (not every such curve was filed as active); inconclusive means weak or mixed curves, or effect the other way; inactive means flat fitted curve, though single readings scatter; the % refers to the signal ratio.

Chain of Estrogen receptor beta (Homo sapiens) (Q92731 whole entry, looked up): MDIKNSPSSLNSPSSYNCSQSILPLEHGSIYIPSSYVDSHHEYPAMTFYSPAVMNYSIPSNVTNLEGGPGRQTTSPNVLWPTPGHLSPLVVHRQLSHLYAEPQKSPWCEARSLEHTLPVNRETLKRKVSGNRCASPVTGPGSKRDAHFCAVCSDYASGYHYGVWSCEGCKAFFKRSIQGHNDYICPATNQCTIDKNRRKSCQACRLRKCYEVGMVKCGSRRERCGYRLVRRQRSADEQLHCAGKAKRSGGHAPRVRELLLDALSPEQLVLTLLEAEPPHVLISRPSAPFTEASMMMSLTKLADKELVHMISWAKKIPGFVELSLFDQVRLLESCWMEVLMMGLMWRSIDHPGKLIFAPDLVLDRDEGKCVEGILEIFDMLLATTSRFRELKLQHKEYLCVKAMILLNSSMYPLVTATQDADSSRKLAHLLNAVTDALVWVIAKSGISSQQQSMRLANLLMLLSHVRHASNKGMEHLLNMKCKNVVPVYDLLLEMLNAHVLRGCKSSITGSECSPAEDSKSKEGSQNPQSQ

The test concerns the target Estrogen receptor beta (Homo sapiens) (UniProt Q92731). Put plainly: qHTS assay to identify small molecule agonists of the estrogen receptor beta (ER-beta) signaling pathway (AID 1259377). Particulars: ER-beta-UAS-bla HEK293T, beta-lactamase FRET ratio, 16 h; series mostly up to 92.4 µM. From the text: U.S. Tox21 Program National Center for Advancing Translational Sciences [NCATS] NIH Chemical Genomics Center [NCGC] U.S. Environmental Protection Agency [EPA] National Institutes of Environmental Health Sciences [NIEHS] National Toxicology Program [NTP] U.S. Food and Drug Administration [FDA] Tox21 Assay Overview: Estrogen receptor (ER), a nuclear hormone receptor, plays an important role in development, metabolic homeostasis and reproduction. Two subtypes of ER, ER-alpha and ER-beta, have similar expression patterns with some uniqueness in both types. Endocrine disrupting chemicals (EDCs) and their interactions with steroid hormone receptors like ER causes disruption of normal endocrine function. To identify the compounds that activate ER signaling, an ER beta-UAS-bla GripTite cell line (Life technologies, Madison, WI, USA) containing a beta-lactamase reporter gene under the control of an Upstream Activator Sequence (UAS) was used to screen Tox21 10K compound library.
Tox21 Assay Protocol Summary: ER-beta-UAS-bla HEK293T cells were dispensed at 2,000 cells/5 uL of assay medium containing 2% charcoal stripped FBS per well into black wall/clear-bottom 1536-well plates using a Multidrop Combi (ThermoFisher Scientific, Waltham, MA) dispenser. After the assay plates were incubated at a 37C and 5% CO2 for 6 hr, 23 nL of compounds dissolved in DMSO, positive controls or DMSO only was transferred to the assay plate by a Pintool station (Kalypsys, San Diego, CA). The plates were incubated at 37C and 5% CO2 for 16 hr. Then 1 uL of LiveBLAzerTM B/G FRET substrate was added using a BioRAPTR FRD (Flying Reagent Dispenser, Aurora Discovery, San Diego, CA). After the plates were incubated at room temperature for 2 hours, fluorescence intensity was measured by an Envision plate reader (PerkinElmer, Shelton, CT).
Background: qHTS replaces the single test concentration by a dilution series.
Turning to `Cc1ccc(C(=O)Oc2ccc(C(O)CNC(C)(C)C)cc2OC(=O)c2ccc(C)cc2)cc1` (stereo not given), the Potency entry is “inactive”.
Still for that read-out and setting: the result for `CN(C)CCN(Cc1ccccc1)c1ccccn1` reads “inactive”; that for `O=[N+]([O-])c1ccc(NCCO)c(OCCO)c1`, “inactive”; that for `CCCCCCCN`, “inactive”.
Still for that read-out and setting: as for `COc1ccc(-c2nc3ccc(C4=NNC(=O)CC4C)cc3[nH]2)cc1` (stereo not given), the entry is “inactive”; as for `COS(=O)(=O)C(F)(F)F`, “inactive”.
Take `NCC(=O)O`: the activation is -2.53% [at 19 µM] (inactive).
As for `CCCCC(CC)CN1C(=O)C2C3C=CC(C3)C2C1=O` (stereo not given), the Potency entry is “inactive”.
The same measure, in the same setting: as for `CCN(CC)c1ccc(C(=C2C=CC(=[N+](CC)CC)C=C2)c2cc(S(=O)(=O)O)ccc2S(=O)(=O)[O-])cc1`, the entry is “inactive”; as for `O[C@@H](COc1cccc2ncccc12)CN1CCN(C2c3ccccc3[C@@H]3[C@H](c4ccccc42)C3(F)F)CC1` (stereo not given in full), “inactive”; as for `CCC(Cl)CCC(Cl)C(Cl)CC(Cl)C(Cl)C(Cl)CCl` (stereo not given), “inactive”.
For `C/C=C/C(=O)CC`, the activation is -1.08% [at 19 µM] (inactive).
As to `CCCCCCCCCCCCCCOS(=O)(=O)O`, the Potency result is “inactive”.
On the same count and under the same terms, the result for `COC(=O)C1=C(C)NC(COC(N)=O)=C(C(=O)OC(C)C)C1c1cccc(Cl)c1Cl` (stereo not given) reads “inactive”; that for `CCOC(=O)C(=O)CCc1ccccc1`, “inactive”.
On the same count and under the same terms, the result for `Cc1oc(-c2ccccc2)nc1CCOc1cccc2c1ccn2CCC(=O)O` reads “inactive”.
On the same count and under the same terms, the result for `CC(=O)c1ccc2c(c1)N(CCCN1CCC(CCO)CC1)c1ccccc1S2` reads “inactive”.
`Clc1ccc(Cn2c(CN3CCCC3)nc3ccccc32)cc1`: the Potency result was “inactive”.
Still for that read-out and setting: as for `c1cc(CCCc2ccncc2)ccn1`, the entry is “inactive”.
Regarding `CCOC(=O)C(O)c1ccccc1` (stereo not given), the Potency entry is “inactive”.
Regarding `Cc1ccc(N=Nc2c(O)c(C(=O)O)cc3ccccc23)c(S(=O)(=O)O)c1`, the Potency result was “inactive”.
Consider `Nc1ccc([N+](=O)[O-])c(C(F)(F)F)c1`, for which the Potency result is “inactive”.
The same measure, in the same setting: as for `O=C1OC(CN2CCOCC2)CN1/N=C/c1ccc([N+](=O)[O-])o1` (stereo not given), the entry is “inactive”.
On the same count and under the same terms, the result for `CCN(CC)CCOC(=O)C(c1ccccc1)C1CCCCC1` (stereo not given) reads “inactive”.
On the same count and under the same terms, the result for `CCOC(=O)c1cccnc1` reads “inactive”; that for `C/C=C/C=C/CO`, “inactive”.
Regarding `CNCCCCOc1ccccc1Cc1ccccc1`, the Potency entry is “inactive”.
Consider `COc1cc2nc(N(C)CCCNC(=O)C3CCCO3)nc(N)c2cc1OC` (stereo not given), for which the Potency result was “inactive”.
Same read-out and setting: as for `O=C1C(O)=C(O)C(=O)C(O)=C1O`, the entry is “inactive”; as for `CC1(c2ccccc2)OC(C(=O)O)=CC1=O` (stereo not given), “inactive”.
On the same count and under the same terms, as for `CCCCCCCCCCCC(=O)OC[C@@H](O)[C@H]1OC[C@H](OCCO)[C@H]1OCCO`, the entry is “inactive”; as for `O=C(Nc1ccccc1)c1ccccc1O`, “inactive”.
On to `C[C@@H]1C[C@H]2O[C@@]3(O[C@@H]2C(C)(C)O)[C@H](O)[C@@]2(C)[C@@H]4CC[C@H]5C(C)(C)[C@@H](O[C@@H]6OC[C@@H](O)[C@H](O)[C@H]6O)CC[C@@]56C[C@@]46CC[C@]2(C)[C@@H]13`, for which the Potency entry was “inactive”.
Still for that read-out and setting: the result for `Cc1cc(N)c2cc(NC(=O)Nc3ccc4nc(C)cc(N)c4c3)ccc2n1` reads “inactive”.
On the same count and under the same terms, the result for `C[C@H](CCC(=O)O)[C@H]1CC[C@H]2[C@@H]3CC[C@@H]4C[C@H](O)CC[C@]4(C)[C@H]3C[C@H](O)[C@]12C` reads “inactive”; that for `CN1C[C@H]2c3ccccc3Oc3ccc(Cl)cc3[C@@H]2C1`, “inactive”; that for `COc1ccnc(CS(=O)c2nc3ccc(OC(F)F)cc3[nH]2)c1OC` (stereo not given), “inactive”.
Still for that read-out and setting: the result for `O=[N+]([O-])c1cccc(S(=O)(=O)O)c1` reads “inactive”.
Turning to `CC(=O)c1ccc2c(c1)N(CCCN(C)C)c1ccccc1S2`, the Potency entry was “inactive”.
For the compound `Cc1cccc(C)c1NC(=O)CN(CC(=O)O)CC(=O)O`, the Potency entry is “inactive”.
